# Screening data as filed in PubChem.
# Measles CPE: compounds protecting cells from measles virus cytopathic effect, primary screen, measles RdRp inhibitor project, single point, MLSMR library, absorbance | Measles virus-infected cells, CPE protection | protection (pct of control), % at 4 µM | 140,000 tested, 1.5% active | AID 841, 2007; in the data active means protection mostly above about 24%, no sharp cut-off; inactive means mostly below about 26%
# CYP2C19 inhib: blockers of cytochrome P450 2C19 activity – biochemical, luminescence, ADME assay, primary screen; P33261; AID 778, 2007; inhibition, % at 5 µM; 96,000 tested, 21% active; CYP2C19 Supersomes, luciferin-H EGE luminescence, 30 min;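 active means CYP2C19 inhibition above a set limit at 5 µM in the primary screen, cut at about 50% in these data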;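 further: plate controls were negative control wells for no effect and 2.5 mM tranylcypromine positive control for full effect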
# Target sequence (P33261 whole entry, looked up): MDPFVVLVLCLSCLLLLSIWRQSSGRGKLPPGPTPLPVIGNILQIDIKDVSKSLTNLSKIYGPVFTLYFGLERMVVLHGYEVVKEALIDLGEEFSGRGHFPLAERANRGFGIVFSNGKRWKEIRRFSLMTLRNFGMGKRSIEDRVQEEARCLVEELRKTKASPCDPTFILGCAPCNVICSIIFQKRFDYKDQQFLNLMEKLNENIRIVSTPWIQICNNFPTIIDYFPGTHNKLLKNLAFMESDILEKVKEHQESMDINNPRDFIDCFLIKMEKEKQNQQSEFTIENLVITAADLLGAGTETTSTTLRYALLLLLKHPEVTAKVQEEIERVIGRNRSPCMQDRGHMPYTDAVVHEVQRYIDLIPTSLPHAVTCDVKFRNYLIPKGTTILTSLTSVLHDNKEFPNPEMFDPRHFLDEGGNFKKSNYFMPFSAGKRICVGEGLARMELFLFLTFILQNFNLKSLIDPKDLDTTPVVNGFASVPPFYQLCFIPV
# CYP2C19 act: human CYP2C19 activators, primary screen, biochemical, luminescence; recombinant CYP2C19, luciferin-H EGE luminescence; active compounds read high; 0 = fully inhibited enzyme, 1 = untreated enzyme; activation factor at 5 µM; 96,000 tested, under 10 active; Cytochrome P450 2C19 (Homo sapiens), P33261;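 active means activation factor of at least 2 at 5 µM in the primary screen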;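 further: 0 = wells with 2.5 mM tranylcypromine and 1 = vehicle-only wells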
# CYP2C9 act: human CYP2C9 activators, primary screen, biochemical, luminescence; recombinant CYP2C9, luciferin-H conversion; active compounds read high; factor 1 = untreated enzyme, 0 = blocked; 96,000 tested, 1.4% active; activation factor at 5 µM;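 active means activation factor of 2 or more for CYP2C9 at a 5 µM dose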;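 further: 0 = sulfaphenazole-blocked wells and 1 = vehicle-only wells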
# CYP2C9 inh: blockers of cytochrome P450 2C9 activity – biochemical, luminescence, ADME assay, primary screen | P11712 | CYP2C9 Supersomes, luciferin-H conversion | inhibition, % at 5 µM | 96,000 tested, 20% active | AID 777, 2007;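 active means blocking of liver enzyme CYP2C9 beyond about 50% at 5 µM, limit read from the data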
# * hit, by the source's call; nt = no result given. Shown are actives, neighbours in structure and some others; about 22% of the full set was active somewhere.
SMILES,Measles CPE,CYP2C19 inhib,CYP2C19 act,CYP2C9 act,CYP2C9 inh
Cc1c(C(=O)N2CC(C)OC(C)C2)oc2ccccc12 (configuration not stated),11.8,16.7,0.8,1.6,-63.9
CCOC(=O)C1=NN(c2ccc(C)cc2)C2(S1)SC(C(C)=O)=C(C)N2c1ccccc1 (configuration not stated),4.2,39.3,0.6,0.5,53.7*
CCC(=O)c1c[nH]c(C(=O)NCCCn2ccnc2)c1,1.4,75.5*,0.2,0.2,82.9*
COC(=O)c1ccc(COC(=O)CCC(=O)c2cccs2)cc1,16.6,nt,nt,nt,nt
CCOC(=O)c1c(NC(N)=O)sc(C)c1C,10.5,23.5,0.8,0.5,51.9*
CCOc1ccc(NC(=O)Nc2cccs2)cc1,7.5,35.7,0.6,0.7,30.2
CCOC(=O)c1c(N2C(=O)C3C4C=CC(C4)C3C2=O)sc2c1CCC(C)C2 (configuration not stated),2.6,nt,nt,nt,nt
CN(Cc1ccncc1)C1CC(=O)N(c2ccc(Cl)cc2)C1=O (configuration not stated),11.7,98.6*,0,0.1,93.5*
O=C(CCCC(=O)N(CC(=O)NC1CCCCC1)Cc1ccccc1)Nc1ccccn1,4.0,30.0,0.7,0.9,9.6
O=C1CN(C(=O)COC(=O)CCSc2ccccc2Cl)c2ccccc2N1,26.8*,21.6,0.8,1.3,-29.6
N#CC(=C1CCCC1)c1nc(-c2ccccc2)cs1,5.5,17.3,0.8,1.1,-11.2
Cc1nc(Sc2ccccc2)c(C#N)cc1-c1ccccc1,2.1,58.4*,0.4,0.3,70.4*
CCOC(=O)C1CCCN(S(=O)(=O)c2c(C)c(C)cc(C)c2C)C1 (configuration not stated),13.8,86.6*,0.1,1.4,-35.4
COc1ccc(CSc2nc(CSC)cc(N3CCOCC3)n2)cc1,11.6,46.7,0.5,0.7,30.8
O=C(CSc1nc(-c2ccco2)cc(C(F)(F)F)n1)NC1CCCC1,5.5,82.1*,0.2,0.1,94.0*
Cc1ccc(SCCNC(=O)c2ccc(C)c([N+](=O)[O-])c2)cc1,12.1,50.9*,0.5,0.5,47.2
CC1CN=C(N(C(=O)Nc2ccccc2)c2ccc(S(=O)(=O)N3CCOCC3)cc2)S1 (configuration not stated),7.0,7.2,0.9,0.5,45.9
COc1ccccc1C(=O)N1CCN(CCc2ccccc2)CC1,19.9,61.1*,0.4,0.5,48.8
CCOC(=O)CNC(=O)c1sc2ncnc(N3CCc4ccccc4C3)c2c1C,2.9,78.8*,0.2,0,97.6*
CC(C)Nc1nc(SCC(=O)Nc2ccccc2)nc(N2CCOCC2)n1,24.1,81.7*,0.2,0.2,84.2*
Cc1[nH]c2c(C)cccc2c1CCNC(=O)C1CCCCC1C(=O)OCC(F)(F)F (configuration not stated),3.8,nt,nt,nt,nt
COc1ccccc1CNc1ccc(C(=O)O)cc1,24.9,-4.0,1,1.1,-6.5
CCc1ccc(C2=C/C(=C/c3cccnc3)C(=O)O2)cc1,24.6,nt,nt,nt,nt
Cc1noc(C)c1C(=O)Nc1sc(C)c(C)c1C#N,7.5,9.5,0.9,0.4,62.0*
CC(C)(C)NC(=O)NC(=O)CSc1ncc(C(F)(F)F)cc1Cl,8.1,4.4,1,1.1,-6.0
SMILES,Measles CPE,CYP2C19 inhib,CYP2C19 act,CYP2C9 act,CYP2C9 inh
CSCCC(C(=O)NCc1cccs1)N1C(=O)c2ccccc2C1=O (configuration not stated),4.1,7.6,0.9,0.8,20.9
O=C(NC12CC3CC(CC(C3)C1)C2)c1ccc(-c2cccc(Cl)c2)o1,5.0,nt,nt,nt,nt
Cc1cccc(C)c1NC(=O)CN1C(=O)S/C(=C\c2cccn2-c2cccc(C(=O)O)c2)C1=O,16.5,3.2,1,0.1,85.6*
Cc1ccc(O)c(C(=O)c2cnc3onc(-c4ccc(F)cc4)c3c2)c1,13.8,nt,nt,nt,nt
Cc1ccc(Cl)cc1N1CCN(S(=O)(=O)c2cccc(S(=O)(=O)N3CCCC3)c2)CC1,11.7,63.5*,0.4,0.1,86.6*
O=P(COc1ccccc1)(c1ccccc1)c1ccccc1,4.9,44.7,0.6,0.3,71.8*
CCNc1nc(NCC)n2c(SC(C(=O)Nc3cc(C)ccc3OC)c3ccccc3)nnc2n1 (configuration not stated),8.0,nt,nt,nt,nt
O=C(O)CSC1=NC(=Nc2ccc(Cl)cc2)C2(CCCCC2)N1c1cccc(C(=O)O)c1,27.1,nt,nt,nt,nt
Cc1occc1-c1nnc(SCC(=O)NCCc2ccccc2)n1Cc1ccccc1,29.9,32.1,0.7,0.5,54.6*
COCC(C)NC(=O)C1CC(c2cccc(Br)c2)=NO1 (configuration not stated),6.6,-0.4,1,2.1*,-110.2
CC(=O)C1=C(O)C(=O)N(Cc2ccco2)C1c1ccc2c(c1)OCO2 (configuration not stated),2.2,-4.5,1,1.1,-7.3
O=C(COc1ccccc1Cl)Nc1nc(-c2cccs2)cs1,32.7,41.1,0.6,0.2,82.0*
N#C/C(=C(/O)COC(=O)CSc1ccc2ccccc2c1)c1nc2ccccc2[nH]1,4.7,nt,nt,nt,nt
O=C(CN1C(=O)NC2(CCCCCCC2)C1=O)N1CCOCC1,3.0,-4.5,1,1.1,-11.8
CC(Oc1ccc(Cl)cc1Cl)c1nc(-c2ccccn2)no1 (configuration not stated),5.5,96.1*,0,0.1,92.1*
O=C(Nc1nnc(-c2ccncc2)o1)C1CCCCC1,12.6,nt,nt,nt,nt
O=C(CCc1nc(-c2ccccc2F)no1)NCCN1CCc2ccccc2C1,11.1,60.2*,0.4,0.6,41.9
O=c1ccccn1Cc1c(F)cccc1Cl,30.7,50.5*,0.5,0.8,22.8
Cc1nn(-c2ccccc2)c2c1C(c1ccco1)C(C#N)=C(N)O2 (configuration not stated),2.4,26.8,0.7,0.2,78.6*
Cc1nc(=O)c(-c2ccccc2)c(C)n1CCCCCC(=O)O,6.6,-4.1,1,1,0.3
Cc1cc(C)cc(N2C(=O)C3CC=CCC3C2=O)c1 (configuration not stated),43.8*,4.3,1,1.2,-21.4
CC1CCN(C(=O)Cn2c(SCC(=O)Nc3nccs3)nc3ccccc32)CC1,4.4,80.7*,0.2,0.2,78.7*
O=C(CSc1ncnc2ccccc12)Nc1ccc2c(c1)OCO2,34.5,61.5*,0.4,0.6,40.0
CC(C)N(C(=O)CSc1nnc(-c2cc3ccccc3cc2O)n1Cc1ccco1)C(C)C,5.7,37.3,0.6,0.4,62.5*
COc1cc(OC)cc(C(=O)NC(C(=O)NCCN(C)C)C23CC4CC(CC(C4)C2)C3)c1 (configuration not stated),12.1,93.2*,0.1,1,1.7
SMILES,Measles CPE,CYP2C19 inhib,CYP2C19 act,CYP2C9 act,CYP2C9 inh
COc1ccc(OC)c(NC(=O)CN(C)S(=O)(=O)c2ccc3nc(C)sc3c2)c1,8.2,nt,nt,nt,nt
COc1ccc(N(CC(=O)NCC2CCCO2)S(=O)(=O)c2c(C)noc2C)cc1 (configuration not stated),11.1,31.2,0.7,0.9,11.3
O=C(CN1N=C(c2ccccc2)CCC1=O)NCCN1CCc2ccccc2C1,17.1,nt,nt,nt,nt
O=S(=O)(Nc1cccc2cn[nH]c12)c1ccc(F)cc1,5.0,82.1*,0.2,0.7,28.2
Cc1ccc(C(=O)CSc2nnc(-c3ccc4[nH]c(C)c(C)c4c3)o2)cc1C,6.0,47.7,0.5,0.3,71.2*
C[N+]1(CC#CC(O)(c2ccccc2)c2ccccc2)CCCC1,7.4,nt,nt,nt,nt
